Results from PubChem BioAssay AID492953 (The Scripps Research Institute Molecular Screening Center, 2010).
In all, about 340,000 compounds went through this assay and about 4,200 (1.2%) were called active. The sample holds actives, similar compounds and a random draw of the others, so the mix is not that of the screen.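 How the source made its calls: active means inhibition above the mean of all tested compounds plus 3 SD (cut at about 24% in these data); inactive means the rest.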

molecular target: Platelet-activating factor acetylhydrolase IB subunit alpha2 (Homo sapiens) (UniProt P68402); test: inhibition of PAF acetylhydrolase 1b subunit 2 – biochemical, fluorescence polarization, human, primary screen (AID 492953); conditions: recombinant PAFAH1B2, FP-rhodamine activity probe, at 3.39 µM, active compounds read high;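 further: 0% = enzyme with DMSO and 100% = wells lacking PAFAH1B2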
Sequence (P68402 whole entry, looked up): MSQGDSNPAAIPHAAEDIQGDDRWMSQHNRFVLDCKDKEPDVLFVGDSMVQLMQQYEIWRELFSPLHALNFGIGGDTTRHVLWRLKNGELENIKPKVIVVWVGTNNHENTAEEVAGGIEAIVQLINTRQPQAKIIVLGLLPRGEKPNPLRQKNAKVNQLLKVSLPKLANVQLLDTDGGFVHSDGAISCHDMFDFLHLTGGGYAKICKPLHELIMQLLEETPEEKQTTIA

inhibition, inactive:
CCCCC1S/C(=N/N=C/c2cccs2)NC1=O (stereo not given) 8.36%
O=c1cc(-c2ccccc2)nc(N2CCCCC2)[nH]1 -3.66%
CC1CN(C(=O)c2cc(COc3c(F)cccc3F)on2)CCN1C (stereo not given) 0.48%
NS(=O)(=O)c1ccc(N=Nc2c(O)[nH]c3ccc(Br)cc23)cc1 11.8%
O=C(CN1CCSCC1)N/N=C/c1ccc(F)cc1 -6.64%
O=C(NCCc1c[nH]c2ccc(Cl)cc12)c1ccc([N+](=O)[O-])cc1 3.76%
Cc1cc(C)c(NC(=O)CN2CCOCCOCCOCCOCC2)c(C)c1 0.53%
O=C(Nc1nccs1)c1cc(S(=O)(=O)N2CCOCC2)c(Cl)cc1Cl -6.96%
O=C(OCC(=O)N1CCN(C(=O)c2ccco2)CC1)c1ccc(Cl)c(Cl)c1 2.92%
Cn1c(Cn2nnc3ccccc32)nnc1SCC(=O)c1ccccc1F 4.6%
COc1cccc(N2CCN(CC(=O)Nc3ccnn3C3CCCC3)CC2)c1 1.78%
O=C(CC(=O)c1cccnc1)c1ccccc1 0.07%
CC(C)C[C@H]1CN([C@@H](CC(C)C)CN2CCC[C@@H]2CN2C(=O)C(=O)NC[C@@H]2Cc2ccccc2)C(=O)C(=O)N1CCc1ccccc1 1.5%
O=C(CCS(=O)(=O)c1ccccc1)NC1CCCC1 5.22%
CCN(Cc1ccccc1)S(=O)(=O)c1cc2c3c(c1)CCN3C(=O)CC2 8.31%
Cc1ccc(NS(=O)(=O)c2ccc(N/N=C/c3ccccc3OCC(=O)O)c([N+](=O)[O-])c2)c(C)c1 4.33%
COc1ccccc1C(=O)NCC(=O)OCC(=O)NNC(=O)c1ccc(Br)cc1 4.05%
CC(=O)c1c(C)[nH]c(C(=O)Nc2cc(S(=O)(=O)N(C)C)ccc2C)c1C 2.08%
CCC(=O)N1CCC(C(N)=O)(N2CCCCC2)CC1 -0.67%
O=C(Nc1ccccc1)O/N=C1/CCCc2occc21 5.12%
N#Cc1c(-c2ccc(F)cc2)nc(-c2ccccc2)[nH]c1=O 1.36%
COC(=O)[C@@]1(C)[C@H]2C(=O)N(Cc3ccccc3)C(=O)[C@H]2[C@H]2CN=C(SCC3CC3)N21 2.74%
O=C(c1cc2c(s1)CCC2)N1CCN(c2ccccc2)CC1 1.7%
CSc1ncnc2c1ncn2CC(=O)C1CCC2C3CCC4=CC(=O)CCC4(C)C3CCC12C (stereo not given) 3.57%
CCO/N=C(/C)c1c(O)cc(-c2ccccc2)n(-c2ccccc2)c1=O 7.22%
COc1ccc(C)cc1NC(=S)Nc1ccccc1SC 9.46%
COc1ccc(Cl)cc1C=CC=Nc1ccc(S(N)(=O)=O)cc1 -2.05%
CCCNC(=O)CN(Cc1ccccc1F)S(=O)(=O)c1ccc(C)cc1 4.33%
CN1C(C)(C)CC(NC(=O)CCC(=O)NC2CC(C)(C)N(C)C(C)(C)C2)CC1(C)C 2.28%
CSc1ccc(S(=O)(=O)N2CCC(C(=O)NCCc3ccccc3)CC2)cc1 0.35%
COc1ccccc1N1CCN(S(=O)(=O)c2ccc3c(c2)NC(=O)CS3)CC1 -1.51%
CC(=O)Nc1ccc(S(=O)(=O)NC2(C(F)(F)F)C(=O)NC(C)=C2C#N)cc1 (stereo not given) 0.09%
COc1cccc(C=CC(=O)C=CC=Cc2ccccc2)c1 -1.3%
CN1C(c2ccc(F)cc2)=CS/C1=C(/C#N)c1nnc2n1-c1ccccc1SC2 2.85%
CN(C)CCNC(=O)c1ccc(Cl)c2cc3ccccc3nc12 -1.08%
COc1ccc(C(=O)Nc2cccc(/C=C(/CCC(=O)O)c3nc4ccccc4s3)c2)cc1 -1.28%
CC1CC(=O)Nc2ccccc2N1C(=O)COc1ccc2cc(Br)ccc2c1 (stereo not given) 16.6%
COC(=O)C1=C(N)Oc2cc(C)[nH]c(=O)c2C1c1ccc(Cl)cc1 (stereo not given) -2.03%
O=C(NCc1cccc(Cl)c1)C1=CC=CN2CCS(=O)(=O)N=C12 6%
CCN(CC)C(=O)Oc1ccc(Br)cc1C(=O)Nc1ccc(F)c(Cl)c1 7.03%
COc1ccc(-c2cc(=O)oc3cc(OCC(=O)N[C@@H](Cc4c[nH]c5ccccc45)C(=O)O)ccc23)cc1 4.23%
CCn1c(SCC(=O)Nc2nc(C)cs2)nnc1C(C)NC(=O)c1ccccc1 (stereo not given) 8.33%
CN(CCOc1ccccc1)Cc1nc2cc(Cl)ccc2c(=O)[nH]1 -0.52%
CCOC(=O)c1ccccc1OC(=O)Oc1ccccc1C(=O)OCC 4.58%
CCOc1ccc(/C(O)=C2/C(=O)C(=O)N(Cc3cccnc3)C2c2ccc(N(C)C)cc2)c(C)c1 (stereo not given) -1.88%
CC(C)Cn1cnc2c(SCc3ccc(Cl)cc3)nc(N)nc21 7.46%
C=CCn1c(C(C)NC(=O)CC)nc2ccccc21 (stereo not given) 0.58%

inhibition, active:
CC1=CC(=NNS(=O)(=O)c2ccc([N+](=O)[O-])cc2)CC(C)(C)C1 31.9%
CCCc1[nH]nc2c1C(C1CC=CCC1)C(C#N)=C(N)O2 (stereo not given) 27.5%
Oc1cc2c(cc1O)CN(C(=S)NCCc1ccc(Cl)cc1)CCC2 63.6%
CN(CC(=O)Nc1ccc(Cl)cc1)C(=O)CNC(=O)c1ccc2ccccc2c1 29%
O=C(CSc1nc(C2CC2)nc2ccccc12)Nc1ccc2c(c1)OCCO2 38%
COCCNC(=O)NC(=O)COC(=O)C1(c2ccc(Cl)cc2)CC1 26.9%
O=c1[nH]c(/C=C\c2cccc(C(F)(F)F)c2)nc(O)c1[N+](=O)[O-] 27.5%
CCCc1cc(=O)[nH]c(SCc2ccc(C#N)cc2)n1 25.2%
O=C(CNC(=O)OCc1ccccc1)Oc1cc2oc(=O)cc(-c3ccccc3)c2cc1Cl 45.7%
CCCC1OC23CCCCC2C(C#N)(C#N)C1(C#N)C(=N)O3 (stereo not given) 29.1%
O=C(O)c1cc(S(=O)(=O)N(Cc2ccccc2)c2cccc(C(F)(F)F)c2)ccc1Cl 28.5%
O=C(O)CCn1cc(/C=C/C(=O)c2ccc(Cl)cc2)c(-c2cccc(Br)c2)n1 51.4%
CCOC(=O)c1c(NC(=O)CSc2nnc(C)c(=O)[nH]2)sc2c1CCC2 66.8%
